{
  "source": "ChEMBL document CHEMBL3988442",
  "about": "“University of Dundee, Small-Polar-MMV Screening Library” (2021)",
  "note": "Hit rate of the full screen: of about 48,000 compounds, about 13,000 (27%) showed an effect of 50% or more. This is one part of the list.",
  "data": [
    {"system": "Wolbachia pipientis", "test": "Anti-Wolbachia Cell-Based Screen", "format": "functional", "set-up": "scale not given: in the data most compounds retested in dose-response had high values", "conditions": "5 µM", "units": {"Percent Effect": "%"}, "values": [
      {"smiles": "O=C(c1cnccn1)N1C[C@@H]2[C@@H](C1)OCC(=O)N2CC1CCCC1", "Percent Effect": -6.759},
      {"smiles": "CS(=O)(=O)N1C[C@H]2CCCN(Cc3ccsc3)[C@H]2C1.O=C(O)C(F)(F)F", "Percent Effect": -0.02998},
      {"smiles": "CN(C)CC(=O)N1CCOCC2(C1)CN(c1ccccc1)C(=O)CO2", "note": "(configuration not stated)", "Percent Effect": -12.92},
      {"smiles": "O=C(c1ccco1)N1CC[C@@H]2O[C@H](COCC3CCOCC3)CC[C@@H]21", "Percent Effect": -18.62},
      {"smiles": "O[C@H]1[C@H](NCCSc2ccccn2)c2ccccc2C12CCNCC2", "Percent Effect": -1.82},
      {"smiles": "CCn1ccnc1CN1CCC(CCC(=O)Nc2ccccc2Cl)CC1", "Percent Effect": 11.39},
      {"smiles": "CN(C)c1ncccc1NC(=O)COC1CCCC1", "Percent Effect": 0.222},
      {"smiles": "O=C(C1CCC2(CCN(c3nncs3)CC2)C1)N1CCCC1", "note": "(configuration not stated)", "Percent Effect": -10.32},
      {"smiles": "CCOC(=O)C1CCN(C(=O)CN2CCCC2c2ccccc2C)CC1", "note": "(configuration not stated)", "Percent Effect": -25.1},
      {"smiles": "CC(C)c1cc(C(=O)NCc2nc(-c3ccc(F)cc3)n[nH]2)n[nH]1", "Percent Effect": 8.194},
      {"smiles": "Cc1cc(C(=O)N2CCCCC2C)ccc1NCCCO", "note": "(configuration not stated)", "Percent Effect": 3.863},
      {"smiles": "COc1ccc(-c2noc(Cn3cc(C)cn3)n2)c(OC)c1OC", "Percent Effect": -1.893},
      {"smiles": "CCOC(=O)C1CCN(Cc2csc(C(C)(C)C)n2)CC1", "Percent Effect": -1.919},
      {"smiles": "COCC1CN(S(=O)(=O)C2CC2)Cc2ncn(CC3CC3)c21", "note": "(configuration not stated)", "Percent Effect": 93.96},
      {"smiles": "Cc1ccc(NC2CCN(C(=O)COc3cccnc3)CC2)nn1", "Percent Effect": 0.9961},
      {"smiles": "CCC(CC)c1nnc(NC(=O)N2CCCC(NC(C)=O)C2)s1", "note": "(configuration not stated)", "Percent Effect": -9.059},
      {"smiles": "CO[C@H]1COCCN(C(=O)c2ccc(C#N)cc2)C1", "Percent Effect": 6.544},
      {"smiles": "O=C(O)C(F)(F)F.O=C(c1ccccc1)N1CCO[C@@H]2CN(c3ncccn3)C[C@@H]2C1", "Percent Effect": 5.105},
      {"smiles": "c1ncn(CC2CN(CC3CCCCC3)CCO2)n1", "note": "(configuration not stated)", "Percent Effect": 107.8},
      {"smiles": "CNC(=O)c1cc(C2CCCNC2)n[nH]1.Cl", "note": "(configuration not stated)", "Percent Effect": 96.41},
      {"smiles": "O=C1CC2(CCN(C(=O)Cc3cc4c(cc3Cl)OCCO4)C2)C(=O)N1", "note": "(configuration not stated)", "Percent Effect": -1.867},
      {"smiles": "Cc1c[nH]nc1C1CN(Cc2cnn(-c3ccccc3C(=O)O)c2)C1", "Percent Effect": 143.7},
      {"smiles": "Cc1nccn1CCC1CCCCN1C(=O)c1ccc(N(C)C)cc1", "note": "(configuration not stated)", "Percent Effect": 11.5},
      {"smiles": "CC(NC(=O)NCc1ccc(Cl)cc1)c1ccccn1", "note": "(configuration not stated)", "Percent Effect": 9.197},
      {"smiles": "Cc1nn(C)c(C)c1C1COCCN1C(=O)Cc1cccc(F)c1", "note": "(configuration not stated)", "Percent Effect": -20.34},
      {"smiles": "CC(C)c1nnc2n1CCN(C(C)c1nnc(-c3cccs3)o1)C2", "note": "(configuration not stated)", "Percent Effect": -12.3},
      {"smiles": "Cc1n[nH]cc1CNC(C(=O)N1CCCCC1)c1ccccc1", "note": "(configuration not stated)", "Percent Effect": 2.279},
      {"smiles": "CN(C)c1ccc(CC2CCCN(c3cnccn3)C2)nn1", "note": "(configuration not stated)", "Percent Effect": 93.08},
      {"smiles": "N[C@H]1CN(C(=O)c2cnc3cc(Cl)ccc3c2O)C[C@@H]1C1CC1", "Percent Effect": 6.977},
      {"smiles": "Cn1cnnc1S(=O)(=O)C1CCN(S(=O)(=O)c2ccc(F)c(Cl)c2)CC1", "Percent Effect": -4.538},
      {"smiles": "COc1ccc(NC(=O)c2cccc(OC)c2OC)cc1", "Percent Effect": -22.1},
      {"smiles": "Cc1nn(-c2ccccc2)c2c1C(c1ccc(C(=O)O)cc1)CC(=O)N2", "note": "(configuration not stated)", "Percent Effect": -3.155},
      {"smiles": "CCOCCN1CCN(c2ncccc2C#N)CC1CC", "note": "(configuration not stated)", "Percent Effect": 98.03},
      {"smiles": "CC(SCCNS(=O)(=O)c1cnn(C)c1)c1cccc(F)c1", "note": "(configuration not stated)", "Percent Effect": 13.07},
      {"smiles": "Cc1oc(NC(=O)C(C)N2CCN(CCO)CC2)c(C#N)c1C", "note": "(configuration not stated)", "Percent Effect": 14.13},
      {"smiles": "O=C(NC1CCN(c2nccs2)CC1)c1cccs1", "Percent Effect": -6.975},
      {"smiles": "Cc1cc(C(C)(O)CNC(=O)CCOCC(C)C)c(C)o1", "note": "(configuration not stated)", "Percent Effect": 51.29},
      {"smiles": "Cc1nnc(NC(=O)NCc2ccc(OC(C)C)nc2)s1", "Percent Effect": 85.37},
      {"smiles": "COc1ccc(Cl)cc1CCNC(=O)N(C)CC1CCOC1", "note": "(configuration not stated)", "Percent Effect": 11.56},
      {"smiles": "CN(C)CC(=O)N1CCC2(CC1)COCCN(c1ncccn1)C2", "Percent Effect": 104.4},
      {"smiles": "CSc1nccn1-c1ccc(C(=O)NCC2CC2)cc1", "Percent Effect": 114.7},
      {"smiles": "COC(=O)C1CN(Cc2cc(F)ccc2Br)CCO1", "note": "(configuration not stated)", "Percent Effect": -7.364},
      {"smiles": "CN(C)C(=O)c1ccccc1NC(=O)N(C)Cc1ccccc1O", "Percent Effect": -13.22},
      {"smiles": "CC1CCN(CCNC(=O)c2ccn(-c3ccccc3)n2)CC1", "Percent Effect": 84.83},
      {"smiles": "Cc1nn(C)c2nc(N3CCCCC3c3ccc(F)cc3)sc12", "note": "(configuration not stated)", "Percent Effect": 106.8},
      {"smiles": "COc1cc(-c2cnnc(NCC3CC3)n2)cc(OC)c1OC", "Percent Effect": 22.6},
      {"smiles": "COC1CCN(S(=O)(=O)N2CC(c3ccccc3)C(C)(C)C2)CC1", "note": "(configuration not stated)", "Percent Effect": 17.09},
      {"smiles": "Cc1noc([C@@H]2C[C@H]3CN(Cc4ccc5c(c4)OCO5)C[C@H]3O2)n1.O=C(O)C(F)(F)F", "Percent Effect": -40.6},
      {"smiles": "CC(=O)NCCCSC1CCN(c2c(F)cccc2F)C1=O", "note": "(configuration not stated)", "Percent Effect": 8.134},
      {"smiles": "CC(=O)N[C@H](C)c1c(-c2ccc(Cl)cc2)noc1C(=O)O", "Percent Effect": -1.378},
      {"smiles": "Cc1ocnc1C(=O)N1CCC2(CC1)c1nc[nH]c1CCN2CC(C)C", "Percent Effect": 6.768},
      {"smiles": "Cc1nc(-c2cnn(C)c2)nc2c1CN(C(=O)c1ccc[nH]1)CC2", "Percent Effect": -2.829},
      {"smiles": "Cc1ccc(NC(=O)N2CC[C@@H](O)C2)c(-c2nc(C3CC3)no2)c1", "Percent Effect": 101.9},
      {"smiles": "CN(CCCc1cnn(C)c1)C(=O)C1CCCN(C2CCCC2)C1", "note": "(configuration not stated)", "Percent Effect": -4.141},
      {"smiles": "CN(C)C(=O)CO[C@H]1CO[C@@]2(CCN(Cc3ccsc3)C2)C1.O=C(O)C(F)(F)F", "Percent Effect": -11.41},
      {"smiles": "CC(C)c1nc(-c2cc(C(=O)N3CCN(C)CC3)c3ccccn23)cs1.O=C(O)C(F)(F)F", "Percent Effect": -39.55},
      {"smiles": "NC(=O)C1CCN(C(=O)Cc2cnc(-c3c(Cl)cccc3Cl)s2)CC1", "Percent Effect": 112.4},
      {"smiles": "Cc1ccc(CNc2ccn(CCc3ccncc3)n2)s1", "Percent Effect": 19.44},
      {"smiles": "CC(=O)c1cc2ncc(C(=O)NC3CCCCC3)cc2[nH]1", "Percent Effect": 114.6},
      {"smiles": "N#CCCN(C(=O)CN1CCCC1C1CCCCC1)c1ccccc1", "note": "(configuration not stated)", "Percent Effect": -8.996},
      {"smiles": "COCC(O)CNC(=O)c1coc(COc2cccc(F)c2)n1", "note": "(configuration not stated)", "Percent Effect": 3.844},
      {"smiles": "Nc1ncccc1C(=O)NCc1cccc(Cl)c1", "Percent Effect": 135.3},
      {"smiles": "CNC(=O)C1Cc2ccccc2CN1CCc1cccs1", "note": "(configuration not stated)", "Percent Effect": 15.23},
      {"smiles": "CCCn1ncc(C(=O)N2CCN([C@H]3CCCC[C@@H]3O)CC2)c1C", "Percent Effect": 2.84},
      {"smiles": "O=C(Nc1cccnc1)Nc1cccc(CN2CCC(O)CC2)c1", "Percent Effect": -1.395},
      {"smiles": "Cc1noc(C)c1CCC(=O)N1CCOCC1CCc1cnccn1", "note": "(configuration not stated)", "Percent Effect": 115.4},
      {"smiles": "CNS(=O)(=O)c1ccc(CCC(=O)NCc2cccc(OC)c2)cc1", "Percent Effect": 110.9}
    ]}
  ]
}
